# Laboratory results as given in PubChem BioAssay AID1851 (National Center for Advancing Translational Sciences (NCATS), 2009).
# In all, about 16,000 compounds went through this assay and about 4,000 (25%) were called active. Another 26% or so got no clear call; they are omitted. Only a sample is shown. A number with no mark means an inactive call. Calls come from the whole dose curve; as a rule, active = well fitted curve in the direction sought with a large enough effect; inconclusive = small, poorly fitted or top-dose-only effect, or effect the other way; inactive = no such curve, though single readings can be large or run the other way.
# Target: Cytochrome P450 2C9 (Homo sapiens) (UniProt P11712)
# Test: Cytochrome panel assay with activity outcomes
# Conditions: recombinant CYP, pro-luciferin dealkylation, luminescence, p450-cyp2c9; series mostly up to 57.1 µM
# % is set by controls: 0 for no effect and ±100 for the full control effect.
# Chain of Cytochrome P450 2C9 (Homo sapiens) (P11712 whole entry, looked up): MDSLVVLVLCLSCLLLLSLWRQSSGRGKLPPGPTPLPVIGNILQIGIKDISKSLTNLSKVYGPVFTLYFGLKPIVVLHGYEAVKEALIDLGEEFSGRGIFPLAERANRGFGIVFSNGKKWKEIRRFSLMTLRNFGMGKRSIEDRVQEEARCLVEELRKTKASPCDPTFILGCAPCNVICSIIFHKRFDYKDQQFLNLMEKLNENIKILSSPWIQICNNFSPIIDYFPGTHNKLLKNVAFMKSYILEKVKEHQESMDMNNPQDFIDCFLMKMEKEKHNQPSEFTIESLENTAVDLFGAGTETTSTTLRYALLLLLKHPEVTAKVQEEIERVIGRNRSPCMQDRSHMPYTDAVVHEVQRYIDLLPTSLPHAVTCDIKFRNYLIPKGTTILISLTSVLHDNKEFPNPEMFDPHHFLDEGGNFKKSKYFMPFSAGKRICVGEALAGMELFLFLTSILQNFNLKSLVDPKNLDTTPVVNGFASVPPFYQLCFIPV
Compound,AC50,"activity, negative = inhibition"
COc1ccccc1-c1nccc(NCc2cccnc2)n1,,-15.5% [at 2.29 µM]
N#Cc1ccccc1NC(=O)Nc1cccs1,inactive,
O=C(c1cnccn1)N1CCC2(CC1)CN(c1cccc(-c3ccccc3)c1)C2,inactive,
Cc1ccc(NCC(=O)N/N=C/c2ccc(OC(=O)c3ccco3)cc2)cc1,8.91 µM (active),
COc1ccc(-n2c(=O)c(-c3cccs3)nc3cnc(Nc4cccc(OC)c4)nc32)cc1,inactive,
COCCn1c(=O)c(-c2ccc(F)cc2)nc2cncnc21,inactive,
c1nc(NCCc2cnc[nH]2)c2[nH]cnc2n1,,-20.1% [at 11.4 µM]
COC(=O)[C@H]1C[C@@H]1[C@H](NC(=O)OCc1ccccc1)c1ccccc1,15.8 µM (active),
CS(=O)(=O)Nc1cccc(-c2cncnc2-n2ccnc2)c1,,10.1% [at 2.29 µM]
CN1CC[C@@]2(CCCN(C(=O)c3cc(C(F)(F)F)cc(C(F)(F)F)c3)C2)C1,inactive,
Cc1nn(CC(O)COc2ccc3c(c2)CCC3)c(C)c1Br (stereo not drawn),inactive,
O=c1c[n+](CCCC[n+]2cc(=O)o[nH]2)[nH]o1,,10.6% [at 11.4 µM]
COc1ccccc1N1CCN(CCCCN2C(=O)c3ccccc3C2=O)CC1,inactive,
COc1cc(C2C(C(=O)c3ccc(C)o3)=C(O)C(=O)N2CCc2ccccc2)ccc1O (stereo not drawn),7.08 µM (active),
C[C@@H]1OC2C3=C(C(=O)[C@H]4O[C@@H]4[C@H]3O)[C@@H]1[C@H]1[C@H](C)OC=C3[C@H](O)[C@H]4O[C@H]4/C(=N\OCc4ccccc4)[C@@]321,,13.2% [at 11.4 µM]
Cc1cnc(CNc2nc(-c3ccccc3C(F)(F)F)nc3ccccc23)cn1,,-16.4% [at 2.29 µM]
COc1ccc(-c2cc(C(F)(F)F)nc(N3CCN(C)CC3)n2)cc1OC,inactive,
CCOC(=O)c1ccc(OC(=O)CCCCCN=C(N)N)cc1,inactive,
Cc1cc(-c2ccc(Cl)cc2)oc(=O)c1NC(=O)c1ccccc1,inactive,
Nc1nc(SCc2ccccc2Cl)cc(C(=O)O)n1,,0.0938% [at 11.4 µM]
CCOc1cc(C2NN=C(c3ccccc3)S2)ccc1OCc1ccccc1Cl (stereo not drawn),8.91 µM (active),
FC(F)(F)c1ccc(N2CCN(c3cc(-c4ccccc4)nc4ncnn34)CC2)nc1,2.24 µM (active),
CN1C(=O)CC[C@@H]1c1cccnc1,inactive,
O=C(c1cc(C(F)(F)F)cc(C(F)(F)F)c1)N1CCC2(CC1)CCN(c1ccccn1)CC2,inactive,

Compound,AC50,"activity, negative = inhibition"
Cc1cc(C)c(Cn2cnc(-c3ccc([N+](=O)[O-])cc3)c2)c(C)c1,12.6 µM (active),
COC(=O)N1CCC[C@@]2(CCN(C(=O)Nc3cccc(C#N)c3)C2)C1,inactive,
CC1CCN(C(=O)Nc2ccc3nsnc3c2)CC1,15.8 µM (active),
c1ccc(Nc2ncnc3ccc(-c4cccnc4)cc23)cc1,,5.26% [at 2.29 µM]
C[C@H](CCC(=O)NCC(=O)O)[C@H]1CC[C@H]2[C@H]3[C@@H](C[C@@H](O)[C@]12C)[C@]1(C)CC[C@H](O)C[C@@H]1C[C@@H]3O,,-14.1% [at 25.6 µM]
Cc1ccc(C(c2ccc(C)o2)c2cccc([N+](=O)[O-])c2O)o1,1.26 µM (active),
COc1ccc2c(c1)CCCC21NC(=O)N(CC(N)=O)C1=O (stereo not drawn),inactive,
COc1cccc([C@H]2Oc3ccc(OC)cc3/C(=N\O[C@@H]3O[C@H](COC(C)=O)[C@H](OC(C)=O)[C@H](OC(C)=O)[C@H]3OC(C)=O)[C@@H]2O)c1,,-12.6% [at 11.4 µM]
COc1cccc(/C=N/NC(=O)c2nc(-c3ccccc3)cc(-c3ccccc3)n2)c1,inactive,
CCC(=O)N[C@@H]1Cc2ccccc2[C@@H](c2ccccc2)C1,inactive,
Clc1ccc2c(NCCNC3CCCCC3)ccnc2c1,,-4.74% [at 11.4 µM]
O=c1c2ccccc2c(-c2ccccc2)nn1-c1ccc(Cl)c(Cl)c1,11.2 µM (active),
N#Cc1cccc(NC(=O)N2CC3(CCN(C(=O)c4ccco4)CC3)C2)c1,inactive,
C[C@H](N[C@@H](C)COc1ccccc1)[C@H](O)c1ccc(O)cc1,inactive,
COc1ccccc1CNc1nc(-c2cccnc2)nc2ccccc12,1 µM (active),
NC(=NCCC[C@H](N)C(=O)O)NO,inactive,
CNC(=O)[C@H]1O[C@H](n2cnc3c(NCc4cccc(I)c4)ncnc32)[C@@H](O)[C@@H]1O,inactive,
Cc1ccccc1S(=O)(=O)Oc1ccccc1C(=O)Oc1ccccc1,2.24 µM (active),
NC(=O)Nc1n[nH]c(-c2ccccc2)n1,,-4.69% [at 11.4 µM]
CN(C)c1ncc2ncc(=O)n(Cc3ccc(F)cc3)c2n1,10 µM (active),
Cc1cc(NC(=O)CCCC(=O)OCC(F)(F)C(F)F)cc(C)c1C(=O)O,inactive,
O=C(Nc1cccn(Cc2c(Cl)cccc2Cl)c1=O)c1ccc(Cl)cc1Cl,3.55 µM (active),
COC(=O)[C@@]1(Cc2ccc(F)cc2)[C@H]2c3cc(C(=O)N(C)C)n(Cc4ccc(C)o4)c3C[C@H]2CN1C(=O)c1ccccc1,10 µM (active),
C[C@@H](CCc1ccccc1)NC[C@H](O)c1ccc(O)c(C(N)=O)c1,inactive,

Compound,AC50,"activity, negative = inhibition"
C/C=C\C[C@H](C)[C@H](O)[C@H]1C(=O)N[C@@H](CC)C(=O)N(C)CC(=O)N(C)[C@@H](CC(C)C)C(=O)N[C@@H](C(C)C)C(=O)N(C)[C@@H](CC(C)C)C(=O)N[C@@H](C)C(=O)N[C@@H](C)C(=O)N(C)[C@@H](CC(C)C)C(=O)N(C)[C@@H](CC(C)C)C(=O)N(C)[C@@H](C(C)C)C(=O)N1C,inactive,
Cc1cc2nc(CCN(C(=S)NCC(C)C)C3CCCC3)[nH]c2cc1C,7.94 µM (active),
CN1CCC(=C2c3ccccc3C=Cc3ccccc32)CC1,inactive,
CCCc1nnc(SCC(=O)N2C(C)CCCC2C)n1CCCOC (stereo not drawn),inactive,
COc1ccc(CN(CCN(C)C)c2ccccn2)cc1,inactive,
C[C@H]1COC(=O)[C@H](Cc2ccccc2)NC(=O)[C@@H](C)COC(=O)[C@H](Cc2ccccc2)NC1=O,,-8.11% [at 11.4 µM]
Cn1c(=O)c2[nH]c(-c3ccccc3)nc2n(C)c1=O,inactive,
CCN1CCc2nc(N)oc2CC1,inactive,
COc1ccc(-n2c(-c3cnccn3)n[nH]c2=S)cc1,inactive,
CCc1cc2c(=O)c(-c3cnn(-c4ccccc4)c3)coc2c(CN2CCOCC2)c1O,2.51 µM (active),
CC(=O)c1cnc2cc(C)nn2c1C,inactive,
CC(C)CC(C(=O)NCC1CCCO1)N(C(=O)Cn1nnc(-c2ccc(F)cc2)n1)c1ccccc1F (stereo not drawn),11.2 µM (active),
CCCN1C(=O)C(NC(C)=O)c2cc(OC)ccc21 (stereo not drawn),inactive,
COc1ccc(CNc2ccnc(-c3cccnc3)n2)c(OC)c1,,8.69% [at 2.29 µM]
Cc1onc(-c2ccccc2Cl)c1C(=O)Nc1nnc(Cc2ccc(Cl)cc2)s1,1.26 µM (active),
O=C1CN=C(Nc2ccccc2)N1Cc1cccs1,17.8 µM (active),
CC(=O)N(CC(O)CN(C(C)=O)c1c(I)c(C(=O)NC[C@@H](O)CO)c(I)c(C(=O)NC[C@@H](O)CO)c1I)c1c(I)c(C(=O)NC[C@@H](O)CO)c(I)c(C(=O)NC[C@@H](O)CO)c1I,,17.2% [at 25.6 µM]
C#CCCCC(=O)Nc1ccccc1,inactive,
COc1ccc(Oc2ncc3ncc(=O)n(Cc4cccs4)c3n2)cc1,15.8 µM (active),
O=C(NCc1ccco1)Nc1cccs1,11.2 µM (active),
CCCCCCCCCCCCCCC[C@@H](O)[C@@H](N)CO,inactive,
NS(=O)(=O)c1cc(C(=O)O)c(Cl)c([N+](=O)[O-])c1Cl,,8.24% [at 11.4 µM]
Cc1ccc(S(N)(=O)=O)cc1NC(=O)/C=C/c1cccs1,inactive,
CCc1ccc(C(=O)N2CCC(c3nc4ccccc4s3)CC2)cc1,1.58 µM (active),

Compound,AC50,"activity, negative = inhibition"
O=C(Cc1ccc(Br)cc1)Nc1ccccc1Sc1ccccc1,2.82 µM (active),
COc1ccccc1CNCC(O)(c1ccc(Cl)cc1)c1ccc(Cl)cc1,15.8 µM (active),
N#Cc1cc2[nH]c(=O)c(=O)[nH]c2cc1[N+](=O)[O-],inactive,
CCCCCCCOC1(c2ccccc2)OC(=O)c2ccccc21 (stereo not drawn),8.91 µM (active),
COc1ccc(C(=O)OC(C)CN2CCN(C)CC2)cc1OC (stereo not drawn),inactive,
CCOc1cc(/C=N/NC(=O)CNc2cccc(C)c2)ccc1OC(=O)c1ccccc1,5.01 µM (active),
Nc1c(S(=O)(=O)c2ccccc2)c2nc3ccccc3nc2n1Cc1ccco1,3.55 µM (active),
Cn1c(=O)cc(OCCCC(=O)Nc2cccnc2)c2ccccc21,inactive,
CCCSc1nc(C)cc(C)c1C(N)=O,inactive,
O=C(COc1ccc(Br)cc1)N1CCC(c2ccccc2)C1 (stereo not drawn),14.1 µM (active),
Cc1cc2cc3c(C)cc(=O)oc3c(C)c2o1,,-0.447% [at 25.6 µM]
CCOC(=O)c1ccc(NC(=O)Nc2ccc3c4c(cccc24)C(=O)N3CC)cc1,20 µM (active),
COc1ccc2c3c([nH]c2c1)[C@H]1C[C@@H]2[C@@H](C[C@@H](O)[C@H](OC)[C@H]2C(=O)O)CN1CC3,,4.43% [at 11.4 µM]
NC(N)=[N+]1CCc2ccccc2C1,inactive,
COc1ccc2[nH]cc(CCNc3ncnc4ccc(-c5ccc(C(=O)N(C)C)cc5)cc34)c2c1,0.251 µM (active),
COc1ccc(-n2c(=O)c(-c3cc(F)cc(F)c3)nc3cnc(N4CCNCC4)nc32)cc1,inactive,
N#Cc1cccc(-c2cncnc2NCc2ccccc2)c1,,-4.42% [at 2.29 µM]
C[C@@H]1CCCN(CP(=O)(c2ccccc2)c2ccccc2)C1,,-15.6% [at 11.4 µM]
CC(C(=O)Nc1ccccc1Sc1ccccc1)N(c1ccccc1)S(C)(=O)=O (stereo not drawn),4.47 µM (active),
COc1ccc(-c2nc3cnc(N4CCOCC4)nc3n(CCc3ccccc3)c2=O)cc1,inactive,
CN(C)c1ncc2nc(-c3cccs3)c(=O)n(Cc3cccs3)c2n1,inactive,
